Legend:
Conditions in all cases: Compound Concentration (nM):1000
[1] = system: GRK1
[2] = system: T1, GRK2
T1 construct: gene ADRBK1

[3] = system: T2, GRK3
T2 construct: gene ADRBK2

[4] = system: GRK4
[5] = system: GRK7
[6] = system: GSK3A
[7] = system: GSK3B
[8] = system: T3, HASPIN
T3 construct: gene GSG2

[9] = system: HCK
[10] = system: HIPK1
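Also: KINOMEscan scanMAX binding as percent activity remaining versus control; lower means stronger binding.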

NS(=O)(=O)c1ccc(N/N=C2\C(=O)Nc3ccc(C(=O)NCCc4c[nH]cn4)cc32)cc1 [GW300660X]
Percent Control [1]: 80%
Percent Control [2]: 100%
Percent Control [3]: 99%
Percent Control [4]: 100%
Percent Control [5]: 100%
Percent Control [6]: 50%
Percent Control [7]: 19%
Percent Control [8]: 3.6%
Percent Control [9]: 100%
Percent Control [10]: 25%

CCc1ccc(Oc2nccc(-c3c(-c4ccc(F)cc4)ncn3C3CCNCC3)n2)cc1 [SB-242719]
Percent Control [1]: 92%
Percent Control [2]: 94%
Percent Control [3]: 90%
Percent Control [4]: 100%
Percent Control [5]: 100%
Percent Control [6]: 97%
Percent Control [7]: 100%
Percent Control [8]: 86%
Percent Control [9]: 99%
Percent Control [10]: 80%

NS(=O)(=O)c1ccc(N/N=C2\C(=O)Nc3ccc(-c4cnco4)cc32)cc1 [GW276655]
Percent Control [1]: 87%
Percent Control [2]: 94%
Percent Control [3]: 100%
Percent Control [4]: 39%
Percent Control [5]: 81%
Percent Control [6]: 15%
Percent Control [7]: 80%
Percent Control [8]: 0.3%
Percent Control [9]: 95%
Percent Control [10]: 35%

COc1cc(C)c(N(C)C(=O)CN(C)C)cc1Nc1nc(Nc2cccc(F)c2C(N)=O)c2cc[nH]c2n1 [GSK2219385]
Percent Control [1]: 69%
Percent Control [2]: 100%
Percent Control [3]: 80%
Percent Control [4]: 100%
Percent Control [5]: 70%
Percent Control [6]: 100%
Percent Control [7]: 100%
Percent Control [8]: 41%
Percent Control [9]: 100%
Percent Control [10]: 71%

Cl.c1ccc(Cc2nc3ccc(Nc4ncnc5ccccc45)cc3[nH]2)cc1 [GR269666A]
Percent Control [1]: 100%
Percent Control [2]: 100%
Percent Control [3]: 100%
Percent Control [4]: 91%
Percent Control [5]: 100%
Percent Control [6]: 100%
Percent Control [7]: 99%
Percent Control [8]: 88%
Percent Control [9]: 100%
Percent Control [10]: 100%

CC(C)COC(=O)c1ccc2c(c1)/C(=C/Nc1ccc(S(N)(=O)=O)cc1)C(=O)N2 [GW416981X]
Percent Control [1]: 86%
Percent Control [2]: 100%
Percent Control [3]: 100%
Percent Control [4]: 43%
Percent Control [5]: 100%
Percent Control [6]: 45%
Percent Control [7]: 71%
Percent Control [8]: 18%
Percent Control [9]: 100%
Percent Control [10]: 88%

CN1CCN(C(=O)c2ccc(NC(=O)Nc3ccc(N(C)c4ccnc(Nc5ccc(CS(C)(=O)=O)cc5)n4)cc3)cc2)CC1.Cl [GW830263A]
Percent Control [1]: 100%
Percent Control [2]: 100%
Percent Control [3]: 97%
Percent Control [4]: 4.5%
Percent Control [5]: 100%
Percent Control [6]: 100%
Percent Control [7]: 95%
Percent Control [8]: 92%
Percent Control [9]: 100%
Percent Control [10]: 72%

C[C@@H](Oc1cc(-n2cnc3ccc(OC4CCN(C)CC4)cc32)sc1C(N)=O)c1ccccc1Cl [GSK579289A]
Percent Control [1]: 75%
Percent Control [2]: 86%
Percent Control [3]: 78%
Percent Control [4]: 37%
Percent Control [5]: 85%
Percent Control [6]: 98%
Percent Control [7]: 100%
Percent Control [8]: 55%
Percent Control [9]: 91%
Percent Control [10]: 61%

Cl.O=C(Nc1ccc(Oc2ccc3[nH]c(NC(=O)c4ccco4)nc3c2)cc1)Nc1cc(C(F)(F)F)ccc1F [GW683134A]
Percent Control [1]: 100%
Percent Control [2]: 100%
Percent Control [3]: 100%
Percent Control [4]: 100%
Percent Control [5]: 100%
Percent Control [6]: 100%
Percent Control [7]: 88%
Percent Control [8]: 100%
Percent Control [9]: 41%
Percent Control [10]: 100%

COc1cc2ncn(-c3cc(O[C@H](C)c4ccccc4Cl)c(C(N)=O)s3)c2cc1OC [GSK237701A]
Percent Control [1]: 100%
Percent Control [2]: 95%
Percent Control [3]: 97%
Percent Control [4]: 18%
Percent Control [5]: 99%
Percent Control [6]: 85%
Percent Control [7]: 97%
Percent Control [8]: 94%
Percent Control [9]: 64%
Percent Control [10]: 68%

Cc1cc(O)cc(C)c1/C=C/c1cncc(C(N)=O)c1 [GW435821X]
Percent Control [1]: 95%
Percent Control [2]: 100%
Percent Control [3]: 100%
Percent Control [4]: 100%
Percent Control [5]: 100%
Percent Control [6]: 96%
Percent Control [7]: 100%
Percent Control [8]: 55%
Percent Control [9]: 38%
Percent Control [10]: 100%

COc1cccc(-c2c[nH]c3c(N/N=C/c4ccncc4)ncnc23)c1 [GW814408X]
Percent Control [1]: 100%
Percent Control [2]: 100%
Percent Control [3]: 100%
Percent Control [4]: 62%
Percent Control [5]: 100%
Percent Control [6]: 0%
Percent Control [7]: 1%
Percent Control [8]: 51%
Percent Control [9]: 91%
Percent Control [10]: 29%

O=C1Nc2ccc(C(=O)c3ccco3)cc2C1=Cc1cc(Cl)c(O)c(Cl)c1 [GW406108X]
Percent Control [1]: 60%
Percent Control [2]: 100%
Percent Control [3]: 97%
Percent Control [4]: 100%
Percent Control [5]: 65%
Percent Control [6]: 67%
Percent Control [7]: 69%
Percent Control [8]: 2.2%
Percent Control [9]: 98%
Percent Control [10]: 11%

CN(C)CCNC(=O)Nc1ccc(N(C)c2ccnc(Nc3ccc(CS(C)(=O)=O)cc3)n2)cc1.Cl [GW830900A]
Percent Control [1]: 89%
Percent Control [2]: 100%
Percent Control [3]: 89%
Percent Control [4]: 7.1%
Percent Control [5]: 96%
Percent Control [6]: 100%
Percent Control [7]: 85%
Percent Control [8]: 100%
Percent Control [9]: 100%
Percent Control [10]: 88%

COc1cc(C=NNc2ncnc3c2cnn3-c2ccccc2)ccc1O [GW513184X]
Percent Control [1]: 100%
Percent Control [2]: 100%
Percent Control [3]: 100%
Percent Control [4]: 28%
Percent Control [5]: 84%
Percent Control [6]: 7.7%
Percent Control [7]: 87%
Percent Control [8]: 100%
Percent Control [9]: 78%
Percent Control [10]: 43%
